Screening results: PubChem BioAssay, National Center for Advancing Translational Sciences (NCATS)
A selection: hits, their analogues and other compounds. The true share with any hit is near 10%.
MCF10A rereplic: A quantitative high throughput screen for small molecules that induce DNA re-replication in MCF 10a normal breast cells. MCF 10A DNA re-replication, Hoechst nuclear intensity, 48 h. Potency, µM (titrated, usually from 46.1 µM), inactives show top-dose activity, positive = re-replication, actives largely listed as activators. 350,000 compounds, 2.9% hits. AID 624296, 2012; also: % of control where 0% means no effect; nearly all actives have a fitted effect of over 50% in size
SW480 rereplic: A quantitative high throughput screen for small molecules that induce DNA re-replication in SW480 colon adenocarcinoma cells. 340,000 compounds, 1.8% hits. SW480 DNA re-replication, Hoechst DNA content imaging, 48 h. AID 624297, 2012. Potency, µM (titrated, usually from 46.1 µM), for inactives: top-dose re-replication activation, most hits filed as activators; also: % of control where 0% means no effect; nearly all actives have a fitted effect of over 55% in size
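250 cells/well; 23 nL cpd via pin tool; 48 hr, 37 C, 5% CO2; Hoechst 40 min; imager read of total nuclear intensity, ex 405/em 500-530 nm.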
VP16 counter: VP16 counterscreen qHTS for inhibitors of ROR gamma transcriptional activity; Potency, µM (titrated, usually from 53.6 µM), inactives show at the top dose activity, negative = inhibition, usual class: inhibitors; Drosophila S2 Gal4-VP16 UAS-luciferase, luminescence, 20 h; 310,000 compounds, 3.5% hits;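 also: Gal4-VP16 expression switched on by copper sulfate through the metallothionein promoter; % is scaled to controls: 0 for no effect and ±100 for the full control effect; nearly all actives have a fitted effect of over 50% in size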
ELG1 repair inh: qHTS screen for small molecules that inhibit ELG1-dependent DNA repair in human embryonic kidney (HEK293T) cells expressing luciferase-tagged ELG1 | AID 504467, 2011 | Potency, µM (top dose mostly 46.1 µM), for the others: at the highest dose activity change, negative = inhibition, usual class: inhibitors | 330,000 compounds, 2.3% hits | HEK293T ELG1-luciferase reporter, luminescence, 16 h; DNA damage induced by 5-fluorouridine; also: % is scaled to controls: 0 for no effect and ±100 for the full control effect; nearly all actives have a fitted effect of over 55% in size
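Cells (2,000 per well) received 5-fluorouridine plus test compound or DMSO and were incubated 16 hr at 37 °C, 5% CO2. Luciferase activity was read by luminescence 30 min after ONE-Glo addition; signal suppression marked inhibition of damage-induced ELG1 function.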
RORg inh: qHTS for inhibitors of ROR gamma transcriptional activity. 310,000 compounds, 5.4% hits. Potency, µM (titrated, usually from 53.6 µM), without a hit: at the top dose activity change, negative = inhibition, most hits filed as inhibitors. Drosophila S2 Gal4-RORgamma UAS-luciferase reporter, 20 h. Nuclear receptor ROR-gamma (Mus musculus), P51450; also: % is scaled to controls: 0 for no effect and ±100 for the full control effect; nearly all actives have a fitted effect of over 60% in size
Target sequence (P51450 whole entry, looked up, the tested form may be a part): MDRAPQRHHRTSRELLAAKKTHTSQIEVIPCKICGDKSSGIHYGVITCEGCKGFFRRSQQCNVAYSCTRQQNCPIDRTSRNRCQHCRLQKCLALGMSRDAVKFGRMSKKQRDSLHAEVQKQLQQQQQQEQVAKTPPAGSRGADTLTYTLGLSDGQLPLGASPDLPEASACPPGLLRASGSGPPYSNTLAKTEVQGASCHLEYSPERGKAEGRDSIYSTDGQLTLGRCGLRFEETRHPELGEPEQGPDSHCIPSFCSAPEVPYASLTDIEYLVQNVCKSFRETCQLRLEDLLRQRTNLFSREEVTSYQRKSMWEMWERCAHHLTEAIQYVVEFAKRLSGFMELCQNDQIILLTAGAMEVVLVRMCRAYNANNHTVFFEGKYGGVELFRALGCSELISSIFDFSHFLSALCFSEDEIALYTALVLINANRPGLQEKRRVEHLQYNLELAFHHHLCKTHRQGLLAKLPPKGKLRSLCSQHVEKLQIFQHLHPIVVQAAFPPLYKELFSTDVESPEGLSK
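Drosophila Schneider cells stably carrying a metallothionein-driven Gal4 DBD–ROR gamma fusion and a UAS-Photinus luciferase reporter were exposed to compound for 1 hr, then induced with copper sulfate (700 uM final) for 20 hr at ambient temperature before luminescence reading.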
Starred values were filed as active, the others as inactive; ? = inconclusive; / = not tested or not shown; [ ] = another dose, or the depositor's remark. Calls follow the shape of the dose curve; as a rule, active = well fitted curve in the direction sought with a large enough effect; inconclusive = small, poorly fitted or top-dose-only effect, or another doubt; inactive = no such curve, though single readings can be large; an effect the other way counts as inactive or inconclusive. Potency is read from the fitted curve at half-maximal effect.

SMILES	MCF10A rereplic	SW480 rereplic	VP16 counter	ELG1 repair inh	RORg inh
O=C(NCCc1cccs1)c1ccc(Cl)cc1	-1%	-3%	?	?	8.9µM*
O=c1oc2ccccc2cc1-c1cn2cccnc2n1	9%	-7%	?	?	?
C=CCN(c1ccc(C(=O)Nc2ccc3c(c2)OCO3)cc1)S(C)(=O)=O	-12%	-3%	3%	13µM*	22%
O=C(/C=C/c1cccc(O)c1)c1ccc(N2CCOCC2)cc1	7%	?	?	?	3.5µM*
COc1cccc(NC(=S)NCCC(c2ccccc2)c2ccccc2)c1	?	-2%	22µM*	-8%	?
CCOC(=O)c1nnn(-c2nonc2-n2cccc2)c1CN1CCC(C)CC1	26µM*	?	?	11%	41%
COc1ccc(C(=O)N/C(=C/c2ccc(Cl)cc2)C(=O)NCc2ccncc2)cc1	?	?	-1%	17%	32%
O=S(=O)(NCC(c1ccco1)N1CCN(c2ccccc2F)CC1)c1ccccc1 (configuration not stated)	16%	18%	-1%	-10%	37%
CCn1c(=O)cc(OCC(=O)NCCc2cccc(C)c2)c2ccccc21	24%	-21%	4%[10 µM]	?	-42%
CCC(=O)NC1=C(NC(C)c2ccccc2)C(=O)c2ccccc2C1=O (configuration not stated)	1%	-1%	?	-23%	-24%
Nc1c(-c2ccccc2)c(CSc2nc3ccccc3[nH]2)nn1-c1cccc(Cl)c1	?	?	?	2.9µM*	?
Cn1c(-c2ccccc2)c(/C=N/NC(=O)c2cccnc2)c2ccccc21	?	?	3%	?	?
COc1ccc(NC(=S)NCc2ccco2)c(OC)c1	7%	-6%	4%	10%	10µM*
CCOC(=O)c1c(NC(=O)COc2ccccc2)sc2c1CC(C)(C)NC2(C)C	3%	9%	-14%	0%	0%
Cc1cccc(-n2ncc3c(NCc4ccco4)ncnc32)c1	16µM*	?	4%	?	?
Cn1c(=O)c2c(nc(Cc3ccc(N)cc3)n2C)n(C)c1=O	0%	-5%	3%	-19%	-10%
O=[N+]([O-])c1ccccc1/C=N/n1c(C2CCCCC2)n[nH]c1=S	?	-7%	35µM*	?	?
CC(NC(=O)Nc1ccc(F)cc1)C(c1cccs1)N1CCCC1 (configuration not stated)	-3%	1%	-2%	9%	5%
Cc1nn(Cc2c(Cl)cccc2Cl)c(Cl)c1/C=N/NC(=O)c1cccnc1	21µM*	?	2%	?	43%
CC(=O)c1ccc(OC(C)C)c(Cc2c(O)nc(N)[nH]c2=O)c1	4%	0%	-2%	18%	-2%
CCOc1ccc(NC(=O)c2cc3c(C)nc4ccccc4c3o2)cc1	2%	0%	2%	8.2µM*	13%
CN(C)S(=O)(=O)c1cccc(NC(=S)N2CCc3ccccc32)c1	?	10%	?	?	14µM*
O=C(Nc1ccc2nc(-c3ccco3)c(-c3ccco3)nc2c1)N1CCN(c2ccccn2)CC1	?	?	-10%	12µM*	22%
COC(=O)[C@H]1CC2(CC=C(C)C)C(=O)[C@@](CC=C(C)C)(C(=O)C(C(=O)c3ccccc3)=C2OC)C1(C)C (tested in a mixture with another compound)	/	/	-13%	/	28%
COc1ccc(CNC(=O)Nc2cc(C)cc(C)c2)cc1	-2%	-1%	-11%	?	-15%
SMILES	MCF10A rereplic	SW480 rereplic	VP16 counter	ELG1 repair inh	RORg inh
Nc1c(C(=O)Nc2ccccc2)sc2nc(-c3ccco3)ccc12	18µM*	?	9%	0%	14%
Cc1ccccc1-c1nnc(SCC(=O)N2CCCC2)o1	-4%	-7%	?	?	1%
CCOC(=O)Cn1nnnc1CN(Cc1ccccc1)Cc1cc2cc(CC)ccc2[nH]c1=O	10µM*	?	2%	-7%	12%
CCN(CCCn1c(=S)[nH]c2ncccc2c1=O)c1ccccc1	15%	4%	4µM*	?	1.4µM*
Cn1cccc1CC(=O)NNC(=S)Nc1ccc(Cl)cc1	-1%	-6%	?	1%	11µM*
Cc1nn(Cc2ccc(F)cc2)c2sc(C(=O)Nc3ccccc3N3CCOCC3)cc12	12%	1%	-12%	?	-3%
COC(=O)c1ccc(C(=O)Nc2ccc3nc(-c4cccnc4)[nH]c3c2)cc1	-12%	2%	-9%	2%	30%
